Measured values published in PubChem BioAssay (NCI).
About 83,000 compounds went through this panel and 20% of them were active in at least one assay; those are over-represented in the sample as a whole.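 Assay: single dose, 48 h. Readout: percent growth (0 = no net growth; negative = cell death). Active: <10.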 Active and inactive are the calls of the source.

What was measured:
Assay in all cases: NCI-60 one-dose screen, 48 h (100 = growth as untreated, 0 = no growth, -100 = all killed)
Conditions in all cases: 10 µM unless noted
DU-145 prostate = test system: DU-145 prostate
K-562 leukemia = test system: K-562 leukemia
MALME-3M melanoma = test system: MALME-3M melanoma
MDA-MB-231 breast = test system: MDA-MB-231 breast
RXF 393 renal = test system: RXF 393 renal
SF-268 CNS = test system: SF-268 CNS
SF-295 CNS = test system: SF-295 CNS
SF-539 CNS = test system: SF-539 CNS
UACC-257 melanoma = test system: UACC-257 melanoma
M14 melanoma = test system: M14 melanoma

Measured: growth

C[C@H]1OCC2(CCN(c3cnc(C(=O)Nc4cc(F)cc5cccnc45)cn3)CC2)[C@H]1N
active: K-562 leukemia 6.28%
inactive: DU-145 prostate 78.2% | MALME-3M melanoma 48.1% | MDA-MB-231 breast 31.6% | RXF 393 renal 58.4% | SF-268 CNS 72.2% | SF-295 CNS 92.2% | SF-539 CNS 68.4% | UACC-257 melanoma 101% | M14 melanoma 71.2%

NC1[C@H]2CN(c3cnc(C(=O)Nc4cc(F)cc5cccnc45)cn3)C[C@@H]12 (some centres undefined)
inactive: DU-145 prostate 76.4% | K-562 leukemia 15% | MALME-3M melanoma 57.5% | MDA-MB-231 breast 47.8% | RXF 393 renal 70.6% | SF-268 CNS 87.5% | SF-295 CNS 96.4% | SF-539 CNS 76.9% | UACC-257 melanoma 97.7% | M14 melanoma 79.3%

CNC(=O)c1cc(-n2ccc3cc(NC(=O)Nc4ccc(N5CCN(C)CC5)c(C(F)(F)F)c4)ccc32)ccn1
active: K-562 leukemia -53.3% | MALME-3M melanoma 2.37% | RXF 393 renal -27.7% | SF-295 CNS -47.2% | SF-539 CNS 1.48%
inactive: DU-145 prostate 86.5% | MDA-MB-231 breast 61.5% | SF-268 CNS 83.4% | UACC-257 melanoma 72.2% | M14 melanoma 59%

O=C1/C(=C/c2cc(F)cc(F)c2)Cc2cc3c(cc21)OCO3
inactive: DU-145 prostate 54.4% | K-562 leukemia 18.4% | MALME-3M melanoma 37.9% | MDA-MB-231 breast 40.5% | RXF 393 renal 29% | SF-268 CNS 64.7% | SF-295 CNS 35.6% | SF-539 CNS 33.1% | UACC-257 melanoma 73.6% | M14 melanoma 20.2%

Cn1c(SCC(=O)c2ccc(Br)cc2)nc2ccccc2c1=O
inactive: DU-145 prostate 97.8% | K-562 leukemia 85.2% | MALME-3M melanoma 111% | MDA-MB-231 breast 94.9% | RXF 393 renal 115% | SF-268 CNS 97.5% | SF-295 CNS 97.6% | SF-539 CNS 97.3% | UACC-257 melanoma 108% | M14 melanoma 96.6%

COc1ccc(C2CC(c3cccc(OCCCCOc4cccc(C5=NOC(c6ccc(OC)cc6)C5)c4)c3)=NO2)cc1 (centres undefined)
inactive: DU-145 prostate 104% | K-562 leukemia 45.1% | MALME-3M melanoma 110% | MDA-MB-231 breast 99.9% | RXF 393 renal 114% | SF-268 CNS 108% | SF-295 CNS 101% | SF-539 CNS 111% | UACC-257 melanoma 96.9%

CCNCCOc1ccc(/C(=C(/CC)c2ccc(Cl)cc2)c2ccc(OCCCN(C)C)cc2)cc1
active: DU-145 prostate -91.7% | K-562 leukemia 0.0244% | MALME-3M melanoma -85.1% | MDA-MB-231 breast -87.2% | RXF 393 renal -92.1% | SF-268 CNS -66.7% | SF-295 CNS -85.8% | SF-539 CNS -93.9% | UACC-257 melanoma -82.8% | M14 melanoma -86.9%

COc1ccccc1/C=C1\Oc2ccc(O)c(O)c2C1=O
inactive: DU-145 prostate 98.4% | K-562 leukemia 95.6% | MALME-3M melanoma 102% | MDA-MB-231 breast 94.9% | RXF 393 renal 90.2% | SF-268 CNS 102% | SF-295 CNS 112% | SF-539 CNS 91.8% | UACC-257 melanoma 101% | M14 melanoma 95.4%

Nc1ncc(-c2ccc3ncnc(NCc4ccccc4)c3c2)cn1
inactive: DU-145 prostate 23.7% | K-562 leukemia 67.6% | MALME-3M melanoma 38% | MDA-MB-231 breast 39.8% | SF-268 CNS 44.8% | SF-295 CNS 47.4% | SF-539 CNS 44.3% | UACC-257 melanoma 85.1% | M14 melanoma 65.6%
active: RXF 393 renal 8.82%

CN(C)S(=O)(=O)c1ccc(-c2nc(C(Cl)Cl)nc3cc(-c4ccc(F)cc4)nn23)cc1
inactive: SF-268 CNS 19.4% | SF-295 CNS 21.8% | SF-539 CNS 31.7% | UACC-257 melanoma 52.4%
active: DU-145 prostate 5.97% | K-562 leukemia 8.44% | MALME-3M melanoma -11.5% | MDA-MB-231 breast 1.26% | RXF 393 renal -19.2% | M14 melanoma 1.95%

CCOC(=O)c1ccccc1NC1=C(Cl)C(=O)c2nc(C)ccc2C1=O
inactive: DU-145 prostate 112% | K-562 leukemia 89.6% | MALME-3M melanoma 107% | MDA-MB-231 breast 90.3% | RXF 393 renal 102% | SF-268 CNS 99.2% | SF-295 CNS 110% | SF-539 CNS 96.1% | UACC-257 melanoma 99.2% | M14 melanoma 109%

Cc1cc(=O)[nH]c(O)c1C#N
inactive: DU-145 prostate 108% | K-562 leukemia 99.2% | MALME-3M melanoma 105% | MDA-MB-231 breast 98.2% | RXF 393 renal 114% | SF-268 CNS 103% | SF-295 CNS 102% | SF-539 CNS 97% | UACC-257 melanoma 100% | M14 melanoma 94.4%

Cc1ccc(/C(N)=N/C(N)=N/c2nc3ccccc3s2)cc1
inactive: DU-145 prostate 96.5% | K-562 leukemia 82.5% | MALME-3M melanoma 110% | MDA-MB-231 breast 89.9% | RXF 393 renal 103% | SF-268 CNS 103% | SF-295 CNS 32.9% | SF-539 CNS 108% | UACC-257 melanoma 111% | M14 melanoma 107%

C=CCSC1=NC2C(N(CC)C(=O)N2CC)N1/N=C/C=C/c1ccccc1OC (centres undefined)
inactive: DU-145 prostate 92.2% | K-562 leukemia 28% | MALME-3M melanoma 72.2% | MDA-MB-231 breast 82.5% | RXF 393 renal 79.3% | SF-268 CNS 89.2% | SF-295 CNS 58.5% | SF-539 CNS 78.1% | UACC-257 melanoma 83% | M14 melanoma 72.6%

CC1=C(C)C(=O)C(Nc2cccc(C(F)(F)F)c2)=C(Br)C1=O
inactive: DU-145 prostate 105% | MALME-3M melanoma 101% | MDA-MB-231 breast 69.2% | RXF 393 renal 105% | SF-268 CNS 97.7% | SF-295 CNS 106% | SF-539 CNS 96% | UACC-257 melanoma 88.1% | M14 melanoma 99%
active: K-562 leukemia -17.9%

NC(=S)n1c(=O)n(-c2cccc(C(F)(F)F)c2)c(=O)c2cc(-c3ccc(F)cc3F)ccc21
active: K-562 leukemia 8.79% | MALME-3M melanoma -17.5% | MDA-MB-231 breast -11.3% | RXF 393 renal 0.891% | SF-295 CNS -12% | UACC-257 melanoma -7.03%
inactive: DU-145 prostate 24.5% | SF-268 CNS 13.3% | SF-539 CNS 17.2% | M14 melanoma 14.5%

O=C(CCCCCCNC(=O)C(O)(O)C(F)(F)F)Nc1ccc(Cl)cc1
inactive: DU-145 prostate 17.6% | K-562 leukemia 14.4% | MDA-MB-231 breast 36.2% | SF-268 CNS 22% | SF-539 CNS 28.6% | UACC-257 melanoma 31% | M14 melanoma 34.4%
active: MALME-3M melanoma 9.88% | RXF 393 renal -23.7% | SF-295 CNS 0.336%

Oc1[nH]c2ccc(Cl)cc2c1N=Nc1nc(N=Nc2c(O)[nH]c3ccc(Cl)cc23)nc(N2CCOCC2)n1
inactive: DU-145 prostate 88.4% | K-562 leukemia 32.9% | MALME-3M melanoma 56.4% | MDA-MB-231 breast 36.3% | RXF 393 renal 13.7% | SF-268 CNS 49.1% | SF-295 CNS 45.7% | SF-539 CNS 16% | UACC-257 melanoma 82% | M14 melanoma 77.5%

CC(Nc1ncnc2ccc(-c3cnc(N)nc3)cc12)c1ccccc1 (centres undefined)
active: RXF 393 renal -2.14%
inactive: DU-145 prostate 25.1% | K-562 leukemia 44.5% | MALME-3M melanoma 28.9% | MDA-MB-231 breast 25.4% | SF-268 CNS 40.9% | SF-295 CNS 29.6% | SF-539 CNS 23.4% | UACC-257 melanoma 77.2% | M14 melanoma 48.3%

CCOC(=O)C1=C(C)NC(C)=C(C(=O)OCc2ccccc2)C1c1cccc(C#N)c1 (centres undefined)
inactive: DU-145 prostate 57.2% | K-562 leukemia 16.9% | MALME-3M melanoma 38% | MDA-MB-231 breast 52.3% | RXF 393 renal 44.5% | SF-268 CNS 57.1% | SF-295 CNS 15.5% | SF-539 CNS 23.1% | UACC-257 melanoma 55.9% | M14 melanoma 14.6%

COc1ccc(Cn2cc(C#N)c(N)c2C(C)=O)cc1
inactive: DU-145 prostate 107% | K-562 leukemia 103% | MALME-3M melanoma 102% | MDA-MB-231 breast 94.8% | RXF 393 renal 102% | SF-268 CNS 96.5% | SF-295 CNS 110% | SF-539 CNS 99.5% | UACC-257 melanoma 106% | M14 melanoma 110%

O=C1[C@H]2Cc3c([nH]c4ccccc34)[C@H](c3ccc(Cl)cc3)N2C(=O)CN1C1CCN(CC2CCCCC2)CC1
inactive: DU-145 prostate 74.6% | MALME-3M melanoma 45.8% | MDA-MB-231 breast 87% | RXF 393 renal 45.8% | SF-268 CNS 60.2% | SF-295 CNS 97.4% | SF-539 CNS 66.2% | UACC-257 melanoma 75.1%
active: K-562 leukemia 6.81% | M14 melanoma -56%

CNC(=O)c1cc(Oc2ccc3c(c2)sc2nc(-c4ccc(N(C)C)cc4)cn23)ccn1
inactive: DU-145 prostate 20.2% | K-562 leukemia 11.8% | MALME-3M melanoma 57.5% | MDA-MB-231 breast 15.9% | RXF 393 renal 13.9% | SF-268 CNS 45.7% | UACC-257 melanoma 78.8% | M14 melanoma 19.1%
active: SF-295 CNS 8.54% | SF-539 CNS -14%

O=C1[C@@H]2Cc3c([nH]c4ccccc34)[C@H](c3ccc(Cl)cc3)N2C(=O)CN1C1CCN(Cc2ccccc2)CC1
inactive: DU-145 prostate 56.1% | MALME-3M melanoma 74.5% | MDA-MB-231 breast 68.6% | RXF 393 renal 57.6% | SF-268 CNS 50.5% | SF-295 CNS 70.6% | SF-539 CNS 77.6% | UACC-257 melanoma 61.4% | M14 melanoma 27.9%
active: K-562 leukemia 9.57%

O=C(CCCCCCN1CC(=O)N2[C@@H](C3CC3)c3[nH]c4ccccc4c3C[C@H]2C1=O)NO
inactive: DU-145 prostate 70.9% | K-562 leukemia 21.5% | MALME-3M melanoma 10.1% | MDA-MB-231 breast 83.7% | RXF 393 renal 76.5% | SF-268 CNS 93.6% | SF-295 CNS 74.9% | SF-539 CNS 60.7% | UACC-257 melanoma 41.9% | M14 melanoma 60.2%

O=c1c2ccccc2cc2n1CCN=C2c1ccccc1
inactive: DU-145 prostate 102% | K-562 leukemia 103% | MALME-3M melanoma 102% | MDA-MB-231 breast 96.2% | RXF 393 renal 96.2% | SF-268 CNS 97.2% | SF-295 CNS 103% | SF-539 CNS 98.6% | UACC-257 melanoma 110% | M14 melanoma 103%

CCc1cc2c(cc1Cl)nc1c(=O)[nH]c(=O)nc-1n2CCOCC(C)C
active: MALME-3M melanoma 2.24%
inactive: DU-145 prostate 95% | K-562 leukemia 42.1% | MDA-MB-231 breast 55.8% | RXF 393 renal 80.5% | SF-268 CNS 80% | SF-295 CNS 60% | SF-539 CNS 79.3% | UACC-257 melanoma 36.6% | M14 melanoma 49.4%
